CCT chaperon mod: High-Throughput Screening for Modulators of Cytosolic Chaperonin Activity | 0.3% of 360,000 active | activity change, % (test concentration not listed), hits read low | purified chaperonin ATPase assay, HTRF ADP detection, 30 min; in the data active means activity change below about -30%; further: on the % scale 0 is the no-effect control and ±100 the full control effect
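Enzyme 40 or 20 nM (batch-dependent) in Tris pH 7.4/KCl/MgCl2/DTT; cpd 76 uM single point; ATP 10 uM; 30 min 37 °C; Transcreener ADP HTRF detection, 30 min RT; ratio 665/615.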
Mm-Cpn inhibitor: Inhibitors of TCP-1 ring complex (TRiC) of Methanococcus maripaludis (MmCpn): qHTS. Chaperonin Mm-Cpn (Methanococcus maripaludis). purified Mm-Cpn ATPase, ADP Transcreener TR-FRET. Potency, µM (highest dose often 76.9 µM), inactives show top-dose activity, negative = inhibition, most hits filed as inhibitors. 0.031% of 330,000 active; active means well fitted inhibition curve with a large enough effect; inconclusive means small, poorly fitted or top-dose-only effect; further: potency means the concentration at half of the fitted maximal effect; on the % scale 0 is the no-effect control and ±100 the full control effect; nearly all actives have a fitted effect of over 80% in size
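ATPase read-out: TR-FRET ADP immunoassay (anti-ADP Eu cryptate vs ADP-d2), ex 320 nm, em 590/665 nm; signal drops as ADP forms. Enzyme 25 nM, ATP 10 uM, 30 min at 37°C after 10 min compound preincubation.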
Rango complex inh: qHTS Assay for Inhibitors of Rango (Ran-regulated importin-beta cargo) - Importin beta complex formation; Potency, µM (highest dose often 92.2 µM), for inactives: top-dose inhibition of complex formation; AID 540263, 2011; 0.031% of 340,000 active; Rango CFP/YFP FRET sensor + importin beta, 45 min; Importin subunit beta-1 (Homo sapiens), Q14974;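 further: potency means the concentration at half of the fitted maximal effect; 0% = DMSO wells and 100% = buffer wells lacking importin beta; nearly all actives have a fitted effect of over 15% in size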
Target sequence (Q14974 whole entry, looked up): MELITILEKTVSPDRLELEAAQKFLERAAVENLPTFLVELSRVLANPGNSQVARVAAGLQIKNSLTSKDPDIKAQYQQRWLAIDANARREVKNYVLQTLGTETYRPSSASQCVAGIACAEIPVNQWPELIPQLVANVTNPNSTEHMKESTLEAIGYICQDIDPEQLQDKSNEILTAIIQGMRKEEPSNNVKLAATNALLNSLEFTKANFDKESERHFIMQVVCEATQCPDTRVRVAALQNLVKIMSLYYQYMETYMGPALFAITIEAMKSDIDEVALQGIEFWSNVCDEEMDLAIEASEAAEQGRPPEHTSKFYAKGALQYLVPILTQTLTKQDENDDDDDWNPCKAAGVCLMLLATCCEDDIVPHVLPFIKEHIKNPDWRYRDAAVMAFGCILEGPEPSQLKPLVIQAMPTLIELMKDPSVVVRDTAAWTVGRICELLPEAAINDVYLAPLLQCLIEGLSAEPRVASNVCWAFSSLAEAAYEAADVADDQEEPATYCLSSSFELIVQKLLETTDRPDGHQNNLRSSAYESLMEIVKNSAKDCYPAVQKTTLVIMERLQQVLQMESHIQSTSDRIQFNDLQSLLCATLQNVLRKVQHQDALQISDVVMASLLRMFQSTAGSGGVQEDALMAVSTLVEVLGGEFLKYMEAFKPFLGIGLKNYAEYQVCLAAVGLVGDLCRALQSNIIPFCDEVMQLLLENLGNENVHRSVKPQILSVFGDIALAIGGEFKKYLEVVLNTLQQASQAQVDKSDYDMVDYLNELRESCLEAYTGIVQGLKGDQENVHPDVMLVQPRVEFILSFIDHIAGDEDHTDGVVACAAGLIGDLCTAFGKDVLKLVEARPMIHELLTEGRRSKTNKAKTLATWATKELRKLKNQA
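FRET biosensor (snurportin 1 IBB flanked by EYFP and cerulean), 50 nM, with compound 5 min, then 0.125 microM importin beta in PBS, 1 mM DTT, 0.02% Tween-20, 0.1% BSA. CFP/YFP ratio read after 45 min at room temperature; pre-read flags interference.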
Rango dissoc inh: qHTS Assay for Inhibitors of RanGTP induced Rango (Ran-regulated importin-beta cargo) - Importin beta complex dissociation | Biochemical FRET Rango-importin beta, RanGTP-induced dissociation | Potency, µM (titrated, usually from 46.1 µM), inactives show at the highest dose activity change, negative = inhibition | 0.071% of 340,000 active | AID 540253, 2011; further: potency means the concentration at half of the fitted maximal effect; % of control where 0% means no effect; nearly all actives have a fitted effect of over 45% in size
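Quantitative HTS using a FRET biosensor: 0.1 uM Rango, 0.25 uM importin beta, 0.6 uM Ran, 2 mM GTP, 0.2 uM RCC1 final, PBS with DTT, Tween-20 and BSA. Post-read taken 45 min after Ran addition.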
Giardia kill: Small Molecules that selectively kill Giardia lamblia: qHTS. Giardia lamblia trophozoite viability. AID 540267, 2011. activity change, % at 7.66 µM, hits read low. 0.15% of 340,000 active; in the data active means activity change below about -80%; inconclusive means between about -30% and that limit;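 further: parasites exposed to compound for two days anaerobically before the ATP read; on the % scale 0 is the no-effect control and ±100 the full control effect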
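Each well holds 100 Giardia trophozoites and compound. After two days (48 hrs) at 37 deg C in anaerobic conditions, ATP is quantified by luminescence.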
* = called active by the depositor; ? = inconclusive; . = no result shown; [ ] = another dose, or the depositor's remark. The list is not random: actives were taken first. Their share in the collection is about 0.53%. Unless noted, the call rests on the fitted dose curve.

SMILES	CCT chaperon mod	Mm-Cpn inhibitor	Rango complex inh	Rango dissoc inh	Giardia kill
CCOC(=O)c1cc2c(=Cc3ccc(N(C)C)cc3)c3ccccc3n2[n+]1C	-1.9	.	11.7%	?	-13.1
CCn1c(CNC(=O)C2CCCCC2)cc2ccccc21	-52.1*	-5.0%	3.2%	-13.8%	13.6
O=C(O)c1ccc2c(c1)C(=O)N([C@@H](Cc1ccc(O)cc1)C(=O)O)C2=O	.	-0.2%	.	.	.
Cc1ccc(-c2csc(NC(=O)c3ccc([N+](=O)[O-])o3)n2)cc1	-1.6	0.4%	0.1%	-10.8%	-95.3*
Cc1nn(CC(=O)N2CCc3ccccc3C2)c(C)c1[N+](=O)[O-]	-0.1	1.3%	0.6%	0.4%	-18.7
CCC(=O)Nc1c(C(=O)N2CCN(c3ccccn3)CC2)cnn1-c1ccc(Cl)cc1	-56.9*	0.9%	12.1%	11.0%	12.8
CCCC[C@@H]1CCCO[C@@](C(=O)NCC2CC2)(C(F)(F)F)C1	.	.	.	.	-22.3
CC(C)C(O)(C#CCN1CCCCCC1)c1ccccc1 (configuration not stated)	-37.9*	-3.4%	-2.7%	2.8%	18.0
O=C(N/N=C/c1ccc([N+](=O)[O-])o1)c1cn(-c2ccccc2)nc1-c1ccccc1	0.0	-0.2%	-0.7%	?	-94.6*
O=C(COc1ccccc1[N+](=O)[O-])Nc1cc(Cl)ccc1C(=O)O	-1.1	44.7µM*	0.1%	3.4%	-4.8
COc1ccc(OCCOC(=O)CN2C(=O)NC3(CCCC3)C2=O)cc1	2.3	-5.4%	-2.3%	-9.3%	-2.5
CCc1cc(C(=O)OC)c(NC(=O)c2ccoc2C)s1	-44.6*	0.6%	-1.1%	11.4%	-13.9
O=C(Nc1nnc(-c2ccccc2)s1)C1CCCN(C(=O)c2ccoc2)C1 (configuration not stated)	.	.	.	.	6.4
Cc1ccc2nc(-c3ccc(C)o3)c(Nc3ccc(Cl)cc3)n2c1	.	.	.	.	-6.6
Cc1noc(C)c1-c1ccc2ncnc(NCc3cccc(-c4ccccc4)c3)c2c1	.	-10.4%	.	.	.
COc1ccccc1C(=O)Nc1ccc(S(=O)(=O)Nc2onc(C)c2C)cc1	1.3	2.5%	-1.8%	-2.3%	12.0
O=C(CCS(=O)(=O)c1ccc(Br)cc1)N1CCCCCC1	-73.6*	0.6%	-2.9%	-0.6%	6.8
CCN1C(=O)C2(C(C#N)=C(N)Oc3cc(C)oc(=O)c32)c2ccccc21 (configuration not stated)	-21.1	-0.4%	7.8%	-14.0%	-11.7
O=C(COC(=O)c1ccc(F)cc1Cl)NC1CC1	-50.2*	.	.	.	.
Cc1cccc(C)c1OCCCn1c(CCNC(=O)C2CCCCC2)nc2ccccc21	.	.	.	.	-6.4
CN(C)c1ccc(C=C2SC(=S)NC2=O)cc1	-0.3	.	?	?	-22.5
CCC1(CC)C(=O)C2=C3C1[C@H](C(=O)OC)CC(C(=O)OC)C[C@H]3[C@H]1C(=O)N(C)C(=O)[C@H]1[C@H]2C (some centres not stated)	.	.	.	.	5.4
CC(C)(C)C(=O)COc1ccccc1[N+](=O)[O-]	-48.2*	1.9%	-1.6%	0.6%	1.0
CCN(CC)S(=O)(=O)c1ccc(N2CCOCC2)c(NC(=O)C23CC4CC(CC(Cl)(C4)C2)C3)c1	-71.8*	0.7%	-4.1%	9.0%	0.7
O=C(N/N=C/c1ccncc1)c1cccc(NC(=O)c2ccc(Cl)cc2)c1	-35.9*	2.6%	4.5%	1.1%	22.3
SMILES	CCT chaperon mod	Mm-Cpn inhibitor	Rango complex inh	Rango dissoc inh	Giardia kill
CC1CC(C)CN(C(=O)c2ccncc2)C1 (configuration not stated)	-37.8*	0.3%	-0.7%	0.7%	10.7
CCOC(=O)c1ccc(CNc2ncnc3nc[nH]c23)cc1	.	.	.	.	17.0
CCCCN(CCCC)C(=S)N/N=C/c1c(C)[nH]n(-c2ccccc2)c1=O	-88.6*	2.4%	?	-24.8%	-0.5
Cc1ccn2c(=O)c(C(=O)NCCN3CCOCC3)c(O)nc2c1	0.3	0.0%	0.9%	12.8%	-17.0
CCOC(=O)CCCCCN(Cc1ccccc1)S(=O)(=O)c1ccc([N+](=O)[O-])cc1	0.1	2.7%	-1.8%	12.5%	-7.8
Nc1ccc(NC(=O)c2cc(Cl)ccc2O)c(Cl)c1	.	.	.	.	-17.1
Cc1ccnc(NC(=O)c2sc3ccccc3c2Cl)c1	-2.5	?	0.3%	-7.4%	-80.2*
CCN(CC)CCC(c1ccc(N(C)C)cc1)c1c(OC)cc(OC)c2c(C)cc(=O)oc12 (configuration not stated)	.	.	.	.	6.5
O=C(O/N=C/c1ccc2c(c1)OCO2)c1ccc([N+](=O)[O-])cc1	-30.6*	-15.0%	2.5%	22.0%	11.4
CCCN1C(=O)c2ccccc2NC1c1ccc(OC)c(COc2ccc([N+](=O)[O-])cc2)c1 (configuration not stated)	.	.	.	.	12.2
Cc1cc(Cl)c2oc(C(=O)N3CCOCC3)c(C)c2c1	-35.2*	.	.	.	.
COc1ccc(C(=O)Nc2ccc(S(=O)(=O)Nc3onc(C)c3C)cc2)c(OC)c1	-35.2*	2.8%	-0.9%	18.8%	-6.2
Cc1ccc(S(=O)(=O)N2CCN(S(=O)(=O)c3ccc4c(c3)OCCCO4)CC2)cc1	.	.	.	.	7.5
CN(Cc1ccccc1)C(=O)c1ccc([N+](=O)[O-])o1	0.9	0.9%	1.2%	6.6%	-87.0*
COc1ccc(CNc2nc(N)nc3nc[nH]c23)cc1	.	.	.	.	-0.9
O=C(NNc1cc(Cl)cc(Cl)c1)C1CCC1	1.1	1.0%	?	-8.8%	-19.7
CN(Cc1ccc(Cl)cc1)C(=O)c1ccccc1SCC(=O)N1CCCC1	-49.7*	1.3%	-1.1%	-9.5%	-6.5
COc1cccc(CNC(=O)c2ccc3c(c2)N(Cc2ccc(F)cc2Cl)C(=O)c2ccccc2S3)c1	.	.	.	.	-17.9
CCCC[C@H]1CCCO[C@@](C(=O)NCc2ccc(C)o2)(C(F)(F)F)C1	.	.	.	.	-12.0
Cc1ccc(CNC(=O)CSc2ccsc2[N+](=O)[O-])cc1	-1.0	-0.5%	-3.6%	-7.0%	-88.0*
Cc1cc(C(=O)OCC(=O)Nc2ccccc2Br)c(C)o1	-53.4*	1.1%	0.0%	7.4%	-8.6
CN1CCN(S(=O)(=O)c2ccc([N+](=O)[O-])cc2)CC1	-0.5	2.1%	3.7%	5.8%	-14.2
